# Screening data deposited in PubChem BioAssay by National Center for Advancing Translational Sciences (NCATS).
# Rows were chosen to be rich in hits. Some 11% of all compounds tested hit in one or more screens of this group.
# AmpC inh detg = qHTS Inhibitors of AmpC Beta-Lactamase (assay with detergent); P00811; AmpC hydrolysis of nitrocefin, absorbance 480 nm, 0.01% Triton; Potency, µM (titrated, usually from 114 µM), without a hit: top-dose activity change, negative = inhibition, most hits filed as inhibitors; 370,000 tested, 0.041% active;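 note: 0% = no-compound wells and -100% = no-enzyme wells; nearly all actives have a fitted effect of over 25% in size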
# Target sequence (P00811 whole entry, looked up): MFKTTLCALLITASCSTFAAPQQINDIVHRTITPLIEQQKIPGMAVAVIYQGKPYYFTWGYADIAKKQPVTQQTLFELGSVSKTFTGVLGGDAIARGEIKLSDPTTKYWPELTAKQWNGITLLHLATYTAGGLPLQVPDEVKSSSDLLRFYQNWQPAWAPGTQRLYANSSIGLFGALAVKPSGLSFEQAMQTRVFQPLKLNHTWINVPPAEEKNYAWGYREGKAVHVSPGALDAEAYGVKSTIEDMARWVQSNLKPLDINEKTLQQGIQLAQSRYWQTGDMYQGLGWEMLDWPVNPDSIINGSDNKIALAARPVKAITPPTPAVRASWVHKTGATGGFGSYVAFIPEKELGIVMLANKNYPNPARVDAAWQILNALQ
#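 AmpC (5.3 nM in the dispensed reagent) in 20 mM phosphate pH 7.0 with 0.01% (detergent screen) or 0.0001% Triton X-100 was preincubated with compounds for 15 min at room temperature. Nitrocefin was then added from an 800 uM solution, and hydrolysis was followed at 480 nm.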
# Pf growth 48h = Primary qHTS for delayed death inhibitors of the malarial parasite plastid, 48 hour incubation. 310,000 tested, 5.9% active. P. falciparum luciferase growth in erythrocytes, 48 h. Potency, µM (highest dose often 28.7 µM), inactives show at the highest dose activity change, negative = inhibition, most hits filed as inhibitors
#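 Erythrocytes infected with P. falciparum carrying an integrated firefly luciferase reporter (2% hematocrit, 0.1% parasitemia final) were exposed to compounds in RPMI 1640 with 0.5% Albumax at 37 C, 5% CO2. Growth inhibition was scored as reduced luminescence.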
# Pf growth 96h = Primary qHTS for delayed death inhibitors of the malarial parasite plastid, 96 hour incubation | P. falciparum luciferase reporter growth, 96 h | Potency, µM (top dose mostly 28.7 µM), for the others: at the highest dose activity change, negative = inhibition, most hits filed as inhibitors | 320,000 tested, 6.9% active
#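 Luminescence readout: decreased luciferase signal marks inhibited growth of reporter-expressing P. falciparum in infected red cells (2% hematocrit, 0.05% parasitemia final), exposed to compound two generations (96 h, 37 C, 5% CO2).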
# AMA1 RON2 block = qHTS for Inhibitors of AMA1-RON; Towards Development of Antimalarial Drug Lead: Primary Screen; AID 720542, 2013; 360,000 tested, 0.2% active; Potency, µM (series often up to 58.2 µM), without a hit: at the highest dose activity change, negative = inhibition, actives largely listed as inhibitors; AlphaScreen AMA1-biotinylated RON2 peptide binding; Plasmodium falciparum AMA1 (3D7) - RON2 peptide interaction;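 note: 0% = vehicle wells and -100% = peptide control; nearly all actives have a fitted effect of over 45% in size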
#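 AMA1 (3D7) with his tag at 25 nM final met compounds first, then biotinylated RON2 peptide at 25 nM; detection used donor plus acceptor beads, 10 µg/mL apiece, read by AlphaScreen after 30 min at room temperature.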
# AmpC inh no detg = qHTS Inhibitors of AmpC Beta-Lactamase (assay without detergent) | Potency, µM (top dose mostly 57.1 µM), for the others: at the top dose activity change, negative = inhibition, usual class: inhibitors | 330,000 tested, 0.52% active | AmpC nitrocefin hydrolysis, absorbance 480 nm, 0.0001% Triton;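 note: plate controls were no compound for no effect and no enzyme for full effect; nearly all actives have a fitted effect of over 20% in size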
#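 20 mM phosphate pH 7.0 + 0.01% (detergent screen) or 0.0001% Triton X-100; 5.3 nM AmpC reagent; cpd preinc 15 min RT; nitrocefin (800 uM stock) to start; A480 q20 s × 4 min; Activity was normalised to no-enzyme and no-compound control wells.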
# HCV inhibitor = qHTS Assay for Inhibitors of Hepatitis C Virus (HCV); Potency, µM (highest dose often 41.8 µM), for inactives: at the top dose activity change, negative = inhibition, most hits filed as inhibitors; 340,000 tested, 3.4% active; AID 651820, 2012; Huh7.5.1 HCVcc-Cre infection, luciferase reporter, 44 h
#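 Compounds are dispensed onto cells plated 4 h earlier at 1,000 per well, with HCVcc-Cre virus (about 0.5 moi) added next. Following 44 h of culture, luminescent signal is measured for 15 sec after 15 min with substrate at room temperature.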
# Active calls of the source: *; ? = inconclusive; nt = no result given; [ ] = dose if it differs, or a comment. Calls come from the whole dose curve; as a rule, active = well fitted curve in the direction sought with a large enough effect; inconclusive = small, poorly fitted or top-dose-only effect, or another doubt; inactive = no such curve, though single readings can be large; an effect the other way counts as inactive or inconclusive. Unless noted, % is set by controls: 0 for no effect and ±100 for the full control effect; potency is the fitted concentration of half-maximal effect.
SMILES,AmpC inh detg,Pf growth 48h,Pf growth 96h,AMA1 RON2 block,AmpC inh no detg,HCV inhibitor
Cc1ccccc1CN1CCC(n2nccc2NC(=O)c2cccnc2)CC1,-5%,?,9.3µM*,-4%,-10%,10%
CCOc1ccc(-c2nnc(SCC(=O)NC(C)CC)nc2-c2ccc(OCC)c(OC)c2)cc1OC (centres undefined),9%,nt,nt,nt,nt,nt
Cc1ccc(Cn2ccc(=O)c(Cc3c(Cl)cccc3Cl)c2C)cc1,2%,?,0.41µM*,-11%,57%,?
COc1ccc(/C=C/c2cccc[n+]2C)c(O)c1,?,?,187%,-1%,-25%,8.9µM*
CCCOC(=O)c1ccccc1,nt,-1%,2%,nt,nt,nt
O=C(CC(=O)N/N=C\c1c(Cl)cccc1Cl)NCc1ccccc1,-3%,6%,1µM*,10%,-13%,10%
CCOC(=O)c1c(-c2ccc(C)cc2)csc1NC(=S)NC(=O)c1ccccc1,4%,10µM*,7.4µM*,48%,?,?
O=C(Nc1ccc(Cl)cc1)Nc1nnc(CSCc2ccc(Cl)cc2)s1,1%,4.1µM*,8.3µM*,2%,-28%,5µM*
Cc1[nH][nH]c(=O)c1C(c1c(C)[nH][nH]c1=O)c1cn(Cc2cccc3ccccc23)c2ccccc12,-8%,?,?,-4%,-47%,-1%
CC(C)C[C@@H](C)C(=O)N(Cc1ccccc1)c1ccccc1,2%,-6%,?,11%,-4%,-15%
O=C1C(Cc2ccccc2)Nc2ncnc(N3CCN(c4ccccc4)CC3)c2N1Cc1ccccc1 (centres undefined),?,2.9µM*,2.9µM*,0%,-19%,?
COc1ccccc1-c1cc(C(F)(F)F)nc(NCc2cccs2)n1,?,?,5.9µM*,37%,-35%,-3%
COc1cc(OC)c(NC(=O)Cn2c(=O)cc(C(F)(F)F)c3c(C)nn(C)c32)cc1Cl,12%,nt,nt,nt,nt,nt
COc1ccccc1OCC(=O)N(Cc1nc(-c2ccccc2)no1)C1CCCCC1,-8%,13µM*,nt,-4%,47%,11µM*
Cc1sc2ncnc(N3CCC(C(=O)Nc4ccc(S(N)(=O)=O)cc4)CC3)c2c1C,0%,?,?,-1%,-5%,?
C=CCn1c(SCC(=O)c2cccs2)nc2sc(CC)cc2c1=O,-5%,nt,-13%,-12%,-30%,3.2µM*
COc1ccc2c(c1)c(=O)c(C(=O)c1ccc(C)cc1)cn2CC(=O)Nc1ccc(F)cc1,?,?,?,0%,18µM*,1%[8.37 µM]
O=C(NCc1cccnc1)c1ccc(Cl)c(Cl)c1,?,8%,6%,17%,-13%,6%
CCC(C)NC(=O)CC(c1ccccc1)c1cc(C)ccc1O (centres undefined),2%,?,24%,-2%,-5%,-16%
Cc1cc(C)c2cc(CN(Cc3ccco3)C(=O)NCc3ccccc3)c(=O)[nH]c2c1,8%,0%,15µM*,1%,30%,?
COc1ccc(-c2nnc(SCC(=O)Oc3cc(C)ccc3C)o2)cc1,-1%,nt,nt,nt,nt,nt
CCC(C)NC(=O)c1sc2nc(C)c(C(=O)Nc3ccc(C)cc3C)c(-c3ccccc3Cl)c2c1N (centres undefined),0%,nt,nt,nt,nt,nt
CSc1ncc(C(=O)Nc2ccc(C(C)=O)cc2)c(C)n1,-11%,?,2.6µM*,-5%,-24%,-28%
COc1ccc(-c2nc(SCC(=O)Nc3c(C)cc(C)cc3C)n[nH]2)cc1,10%,nt,nt,nt,nt,nt
COCCNC(=O)CN(C(=O)c1ccc(N2CCCC2)nc1)c1ccc(Cl)cc1,0%,-18%,?,0%,168%,9%
